Experiment [1] is described as follows: Quantitative High-Throughput drug screen in 47 multiple myeloma cell lines against the NCATS MIPE library collection: FR4_PLB cell viability assay (AID 1918924; further: nearly all actives have a fitted effect of over 35% in size; further: potency means the concentration at half of the fitted maximal effect). In a few lines:
(§1)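 qHTS of the MIPE 4.0 collection: 500 myeloma cells/well, 48 h drug exposure at 37C in 5% CO2, then CellTiter-Glo for 5 min at room temperature before luminescence reading.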

Experiment [2] is described as follows: Quantitative High-Throughput drug screen in 47 multiple myeloma cell lines against the NCATS MIPE library collection: EJM_DSMZ cell viability assay (AID 1918926; further: nearly all actives have a fitted effect of over 30% in size; further: potency means the concentration at half of the fitted maximal effect). In a few lines:
(§2)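 Myeloma cells (500 per well) were exposed to MIPE 4.0 compounds by pin transfer and incubated 48 hours at 37C, 5% CO2. Viability was read as ATP by CellTiter-Glo luminescence, normalised to DMSO (100%) and media-only (0%) wells.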

A short description of experiment [3]: Quantitative High-Throughput drug screen in 47 multiple myeloma cell lines against the NCATS MIPE library collection: AMO1_DSMZ cell viability assay (AID 1918927; further: nearly all actives have a fitted effect of over 30% in size; further: potency means the concentration at half of the fitted maximal effect). In a few lines:
as §2

Experiment [4] is described as follows: Quantitative High-Throughput drug screen in 47 multiple myeloma cell lines against the NCATS MIPE library collection: ARP1_JJKsccF8 cell viability assay (AID 1918928; further: nearly all actives have a fitted effect of over 40% in size; further: potency means the concentration at half of the fitted maximal effect). In a few lines:
(§3)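 Cell viability inhibition in this qHTS is measured via ATP content (CellTiter-Glo) after 48 h drug exposure at 37 °C. Wells hold 500 cells; DMSO-treated wells define 100% and medium-only wells 0%.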

The nature of experiment [5]: Quantitative High-Throughput drug screen in 47 multiple myeloma cell lines against the NCATS MIPE library collection: ARD_JJKsccE7 cell viability assay (AID 1918929; further: potency means the concentration at half of the fitted maximal effect). The essentials: as §2
A short description of experiment [6]: Quantitative High-Throughput drug screen in 47 multiple myeloma cell lines against the NCATS MIPE library collection: INA6_PLB cell viability assay (AID 1918965; further: nearly all actives have a fitted effect of over 55% in size; further: potency means the concentration at half of the fitted maximal effect). The essentials:
(§4)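 Luminescent ATP measurement with CellTiter-Glo gives viability, scaled between DMSO-only wells (100%) and media-only wells (0%). Cells, 500 per well, faced library compounds for 48 hours at 37C.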

Experiment [7] can be described thus: Quantitative High-Throughput drug screen in 47 multiple myeloma cell lines against the NCATS MIPE library collection: JJN3_DSMZ cell viability assay (AID 1918966; further: potency means the concentration at half of the fitted maximal effect; nearly all actives have a fitted effect of over 50% in size). The essentials:
as §2

Experiment [8] in a line: Quantitative High-Throughput drug screen in 47 multiple myeloma cell lines against the NCATS MIPE library collection: Karpas25_ECACC cell viability assay (AID 1918968; further: nearly all actives have a fitted effect of over 35% in size; further: potency means the concentration at half of the fitted maximal effect). In a few lines: as §2
A short description of experiment [9]: Quantitative High-Throughput drug screen in 47 multiple myeloma cell lines against the NCATS MIPE library collection: KMS12BM_JCRB cell viability assay (AID 1918971). Further: nearly all actives have a fitted effect of over 35% in size. Further: potency means the concentration at half of the fitted maximal effect. In a few lines:
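Myeloma cell lines, 500 cells per well, exposed to MIPE 4.0 library compounds for 48 h at 37C, 5% CO2. Viability from ATP by CellTiter-Glo luminescence; normalised to DMSO (100%) and media-only (0%) wells.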

The nature of experiment [10]: Quantitative High-Throughput drug screen in 47 multiple myeloma cell lines against the NCATS MIPE library collection: Delta47_JCRB cell viability assay (AID 1918925; further: potency means the concentration at half of the fitted maximal effect; nearly all actives have a fitted effect of over 45% in size). In a few lines: as §2
Experiment [11] can be described thus: Quantitative High-Throughput drug screen in 47 multiple myeloma cell lines against the NCATS MIPE library collection: Karpas620_DSMZ cell viability assay (AID 1918959). Further: nearly all actives have a fitted effect of over 30% in size. The essentials:
as §1

Experiment [12] can be described thus: Quantitative High-Throughput drug screen in 47 multiple myeloma cell lines against the NCATS MIPE library collection: JIM1_ECACC cell viability assay (AID 1918964). The essentials:
as §2

The nature of experiment [13]: Quantitative High-Throughput drug screen in 47 multiple myeloma cell lines against the NCATS MIPE library collection: H1112_PLB cell viability assay (AID 1918967; further: nearly all actives have a fitted effect of over 30% in size; further: potency means the concentration at half of the fitted maximal effect). The essentials:
as §2

Experiment [14] in a line: Quantitative High-Throughput drug screen in 47 multiple myeloma cell lines against the NCATS MIPE library collection: KMS27_JCRB cell viability assay (AID 1918970). Further: nearly all actives have a fitted effect of over 30% in size. In a few lines: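 Myeloma cells (500 per well) were exposed to MIPE 4.0 compounds for 48 h at 37 °C, 5% CO2; viability was read as ATP luminescence with CellTiter-Glo, normalized to DMSO-only (100%) and media-only (0%) wells.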

Experiment [15] in a line: Quantitative High-Throughput drug screen in 47 multiple myeloma cell lines against the NCATS MIPE library collection: KMM1_JCRB cell viability assay (AID 1918960). Further: nearly all actives have a fitted effect of over 30% in size. Further: potency means the concentration at half of the fitted maximal effect. In a few lines: as §3
Experiment [16] is described as follows: Quantitative High-Throughput drug screen in 47 multiple myeloma cell lines against the NCATS MIPE library collection: Karpas417_ECACC cell viability assay (AID 1918961). The note with it: Karpas417 myeloma viability, CellTiter-Glo ATP luminescence, 48 h; viability (% of DMSO): at 45.8 µM (top of the series). The essentials:
as §4
A general note: ATP-based viability assays read luminescence as a measure of living cells.

A short description of experiment [17]: Quantitative High-Throughput drug screen in 47 multiple myeloma cell lines against the NCATS MIPE library collection: KHM11_PLB cell viability assay (AID 1918962). Further: nearly all actives have a fitted effect of over 35% in size. In a few lines: as §1
Experiment [18] is described as follows: Quantitative High-Throughput drug screen in 47 multiple myeloma cell lines against the NCATS MIPE library collection: JIM3_ECACC cell viability assay (AID 1918963; further: nearly all actives have a fitted effect of over 35% in size). The essentials: as §1

Results filed as inconclusive are left out. Active and inactive are the calls of the source. The call rests on the fitted dose curve; in most records, active means well fitted curve in the direction sought with a large enough effect; inconclusive means small, poorly fitted or top-dose-only effect, or another doubt; inactive means no such curve, though single readings can be large; an effect the other way counts as inactive or inconclusive.

In the case of `CCCCc1ccc2nc(NC(=O)OC)[nH]c2c1`, the Potency in experiment [1] is 0.0021 µM (active); in experiment [2] it was 0.0264 µM (active); in [4], 0.0066 µM (active); in [5], 0.0093 µM (active); in [6], 0.001 µM (active); in [7] it was 4.69 µM (active). The Potency in [8] was 0.0235 µM (active); in experiment [9], 0.0093 µM (active). The Potency entry in experiment [3] was “inactive”.

On to `CN(C)[C@@H](CCOc1cccc2ccccc12)c1ccccc1`, for which the Potency in [1] is 18.7 µM (active); in experiment [10], 18.7 µM (active); in experiment [4], 26.4 µM (active); in [13] it was 18.7 µM (active). The Potency entry in [11], in experiment [12] and in [14] was “inactive” throughout.

For the molecule `O=c1c(O)c(-c2ccc(O)cc2O)oc2cc(O)cc(O)c12`, the Potency entry in experiment [1], in experiment [2], in [4], in experiment [5], in experiment [15] and in experiment [16] was “inactive” throughout. The Potency result in [17], in [18] and in experiment [13] was “inactive” each time. Besides, the Potency is 10.5 µM (active) in experiment [8] and 2.09 µM (active) in experiment [9].

For `CC1=C(C)C(=O)C(C(CCCCCC(=O)O)c2ccccc2)=C(C)C1=O` (stereo not drawn), the Potency result in experiment [1], in [2], in [11] and in [13] was “inactive” in each case.

As to `CCOC(=O)C1=C(O)C(=O)N(Cc2ccccc2)C1`, the Potency result in experiment [1], in [2], in [3], in experiment [5], in [11] and in experiment [15] was “inactive” each time. Moreover, the Potency result in experiment [6], in [13] and in experiment [9] was “inactive” throughout. Further, the Potency in experiment [7] is 9.35 µM (active).

With `Cc1c(OCC(F)(F)F)ccnc1CS(=O)c1nc2ccccc2[nH]1` (stereo not drawn), the Potency result in [1], in [2], in [4], in experiment [11], in [14] and in [9] was “inactive” throughout. Further, the Potency in experiment [15] and in experiment [13] was 20.9 µM (active) each time.

In the case of `C[C@]12CCC(=O)C=C1CC[C@@H]1[C@H]2[C@@H](O)C[C@@]2(C)[C@H]1CC[C@]2(O)C(=O)CO`, the Potency result in experiment [1], in experiment [2], in [3], in experiment [11], in [18] and in experiment [12] was “inactive” in each case. Also, the Potency entry in experiment [14] was “inactive”. Also, the Potency in [5] is 0.0118 µM (active); in [8], 5.9 µM (active).

On to `O=C(NC(Cc1cc(=O)[nH]c2ccccc12)C(=O)O)c1ccc(Cl)cc1` (stereo not drawn), for which the Potency result in [1], in [4], in [5], in [16], in experiment [13] and in [14] was “inactive” throughout. Besides, the Potency entry in experiment [9] is “inactive”. Moreover, the Potency in [2] is 4.69 µM (active).

In the case of `CCCCN(CCCC)CCC(O)c1cc2c(Cl)cc(Cl)cc2c2cc(C(F)(F)F)ccc12` (stereo not drawn), the Potency in [1] is 20.9 µM (active); in experiment [2], 0.264 µM (active); in experiment [6], 18.7 µM (active); in experiment [8], 14.8 µM (active); in experiment [9] it was 20.9 µM (active). Further, the Potency entry in [4], in [5] and in experiment [11] was “inactive” throughout.

With `CN(C)c1ccc(O)c2c1C[C@H]1C[C@H]3[C@H](N(C)C)C(=O)C(C(N)=O)=C(O)[C@@]3(O)C(=O)C1=C2O`, the Potency in experiment [1] is 20.9 µM (active); in experiment [2], 14.8 µM (active); in [4], 16.6 µM (active); in experiment [6], 13.2 µM (active); in experiment [8], 16.6 µM (active); in experiment [9], 18.7 µM (active). In addition, the Potency entry in experiment [3], in [5], in experiment [11], in experiment [15], in [16] and in [12] was “inactive” each time.

Turning to `NNc1nncc2ccccc12`, the Potency result in [1], in [4], in experiment [5], in experiment [11], in experiment [15] and in [18] was “inactive” in each case. Besides, the Potency result in experiment [13], in experiment [14] and in experiment [9] was “inactive” each time.

Take `CC(C)(S)[C@@H](N)C(=O)O`: the Potency entry in [1], in experiment [2], in experiment [3], in [4], in [5] and in [11] was “inactive” throughout. For the same molecule, the Potency entry in [18], in experiment [12], in experiment [13] and in [14] was “inactive” each time.

For `Cc1ncc([N+](=O)[O-])n1CC(C)O` (stereo not drawn), the Potency result in experiment [1], in experiment [2], in [3], in experiment [4], in experiment [5] and in [11] was “inactive” in each case. In addition, the Potency result in experiment [15], in experiment [14] and in [9] was “inactive” in each case. The Potency in [8] is 11.8 µM (active).

As to `COC(=O)C1=C(C)NC(C)=C(C(=O)OCCCN2CCC(c3ccccc3)(c3ccccc3)CC2)C1c1cccc([N+](=O)[O-])c1` (stereo not drawn), the Potency entry in experiment [1], in experiment [2], in experiment [3], in experiment [5], in [11] and in [17] was “inactive” in each case. Also, the Potency entry in [18], in [13] and in [14] was “inactive” each time.

With `O=c1oc2cc(O)ccc2s1`, the Potency result in experiment [1], in experiment [2], in [18], in [13] and in experiment [9] was “inactive” each time. For the same molecule, the Potency in experiment [3] was 23.5 µM (active); in experiment [8], 7.43 µM (active).

Regarding `CCOc1cc(CC(=O)N[C@@H](CC(C)C)c2ccccc2N2CCCCC2)ccc1C(=O)O`, the Potency result in experiment [1], in [2], in experiment [4], in experiment [5], in experiment [18] and in experiment [13] was “inactive” in each case. In addition, the Potency entry in [8] was “inactive”.

The values are drawn from PubChem BioAssay (NCATS).
